Drawing on PubChem BioAssay (Tox21), this text covers Potency for 33 compounds.

Several values for one entry are separate records, joined by “and”; a condition that tells them apart may be missing. Equal entries are not always repeated. Inconclusive results are not listed. More than one record can exist for a structure, and the calls need not agree. Activity calls are given as the source filed them. Unless noted, calls follow the shape of the dose curve; as a rule, active = well fitted curve in the direction sought with a large enough effect in the repeat runs; inconclusive = weak or mixed curves; inactive = no such curve, though single readings can be large; an effect the other way counts as inactive or inconclusive.

In test [1] the target is Glucocorticoid receptor (Homo sapiens) (UniProt P04150). The experiment in a line: qHTS assay to identify small molecule antagonists of the glucocorticoid receptor (GR) signaling pathway (AID 720692; active = well fitted inhibition curve with a large enough effect in the signal ratio in the repeat runs, not every such curve was filed as active; the % refers to the signal ratio; also: potency is read from the fitted curve at half-maximal effect). An outline of the steps: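 Fluorescence from cleaved LiveBLAzer B/G FRET substrate reports GRE-driven beta-lactamase in HeLa cells; compounds are tested against 5 nM dexamethasone (final) over 18 h at 37 C, substrate incubation 2 h at room temperature.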

The target of test [2] is Androgen receptor (Homo sapiens) (UniProt P10275). The experiment in a line: qHTS assay to identify small molecule antagonists of the androgen receptor (AR) signaling pathway (AID 743035; active = well fitted inhibition curve with a large enough effect in the signal ratio in the repeat runs, not every such curve was filed as active; the % refers to the signal ratio; also: potency is read from the fitted curve at half-maximal effect). An outline of the steps:
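Cell line: GeneBLAzer AR-UAS-bla GripTite (HEK293). Stimulus: R1881 added after compound. Exposure: 16 h, 37C, 5% CO2. Readout: LiveBLAzer B/G FRET fluorescence after 2 h at room temperature.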
(qHTS replaces the single test concentration by a dilution series.)

Test [3] has the same target. The experiment in a line: qHTS assay to identify small molecule agonists of the androgen receptor (AR) signaling pathway (AID 743036; active = well fitted activation curve with a large enough effect in the signal ratio in the repeat runs, with a control signal flat, not every such curve was filed as active; the % refers to the signal ratio). The essentials:
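Activation was read as beta-lactamase FRET signal from LiveBLAzer B/G substrate, added for 2 h at room temperature. Before that, GeneBLAzer AR-UAS-bla GripTite (HEK293) cells had 16 h compound exposure at 37C.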

The target is the same in test [4]. Description: qHTS assay to identify small molecule agonists of the androgen receptor (AR) signaling pathway using the MDA cell line (AID 743040; also: nearly all actives have a fitted effect of over 20% in size; also: potency is read from the fitted curve at half-maximal effect). The essentials: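 After a 5 h incubation at 37C and 0% CO2, MDA-kb2 reporter cells were dosed with compounds in DMSO and kept 16 h under the same conditions. Luciferase activity was then read as luminescence with ONE-Glo.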

Test [5] has the same target. The experiment in a line: qHTS assay to identify small molecule antagonists of the androgen receptor (AR) signaling pathway using the MDA cell line (AID 743042; also: nearly all actives have a fitted effect of over 55% in size; also: potency is read from the fitted curve at half-maximal effect). The essentials: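 Antagonist mode: compounds plus R1881 agonist added to MDA-kb2 AR-luc cells, incubated 16 h at 37C. Luciferase reporter luminescence quantified, with multiplexed CellTiter-Fluor readout for cell viability.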

Test [6] addresses Estrogen receptor (Homo sapiens) (UniProt P03372). The experiment in a line: qHTS assay to identify small molecule agonists of the estrogen receptor alpha (ER-alpha) signaling pathway using the BG1 cell line (AID 743079). Also: nearly all actives have a fitted effect of over 20% in size. Also: potency is read from the fitted curve at half-maximal effect.
The target is the same in test [7]. Description: qHTS assay to identify small molecule antagonists of the estrogen receptor alpha (ER-alpha) signaling pathway (AID 743069; active = well fitted curve in the direction sought with a large enough effect in the signal ratio in the repeat runs, not every such curve was filed as active; the % refers to the signal ratio). An outline of the steps:
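Compound effects are measured against 17beta-estradiol stimulation in HEK293 cells with a UAS-controlled beta-lactamase reporter for ER-alpha. Exposure lasts 18 hr at 37C; LiveBLAzer B/G FRET substrate follows for 2 hr at room temperature.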

The target of test [8] is Nuclear receptor subfamily 1 group I member 2 (Homo sapiens) (UniProt O75469). The experiment in a line: CYP3A4 induction through human pregnane X receptor (PXR) by small molecules, qHTS assay (AID 1346984). Also: nearly all actives have a fitted effect of over 40% in size. Also: potency is read from the fitted curve at half-maximal effect. An outline of the steps: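 DPX-2 reporter cells; 24h cpd, 37C; Luciferin-IPA 3uM final x3h; One-Glo 30 min RT; lumi read.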

Chain of Glucocorticoid receptor (Homo sapiens) (P04150 whole entry, looked up): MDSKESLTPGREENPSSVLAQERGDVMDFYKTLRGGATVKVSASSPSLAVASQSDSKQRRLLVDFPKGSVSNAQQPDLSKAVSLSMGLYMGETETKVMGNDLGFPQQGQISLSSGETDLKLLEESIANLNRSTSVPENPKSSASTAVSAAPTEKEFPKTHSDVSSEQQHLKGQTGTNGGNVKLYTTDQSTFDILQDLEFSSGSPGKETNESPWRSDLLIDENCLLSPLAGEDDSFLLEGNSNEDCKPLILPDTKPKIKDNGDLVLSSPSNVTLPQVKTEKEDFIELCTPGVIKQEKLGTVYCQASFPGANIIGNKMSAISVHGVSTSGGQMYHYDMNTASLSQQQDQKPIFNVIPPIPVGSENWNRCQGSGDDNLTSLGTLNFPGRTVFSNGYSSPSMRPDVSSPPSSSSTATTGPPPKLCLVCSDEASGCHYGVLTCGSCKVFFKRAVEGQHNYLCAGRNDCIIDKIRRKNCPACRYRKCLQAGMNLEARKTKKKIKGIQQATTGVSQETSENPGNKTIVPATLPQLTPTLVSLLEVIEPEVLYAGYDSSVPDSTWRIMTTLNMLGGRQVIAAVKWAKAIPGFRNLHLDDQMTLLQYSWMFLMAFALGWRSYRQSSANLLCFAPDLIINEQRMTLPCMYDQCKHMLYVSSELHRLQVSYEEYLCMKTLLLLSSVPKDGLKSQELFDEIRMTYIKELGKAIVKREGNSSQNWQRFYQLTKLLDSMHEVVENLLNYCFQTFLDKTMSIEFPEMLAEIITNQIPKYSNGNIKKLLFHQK
Chain of Androgen receptor (Homo sapiens) (P10275 whole entry, looked up): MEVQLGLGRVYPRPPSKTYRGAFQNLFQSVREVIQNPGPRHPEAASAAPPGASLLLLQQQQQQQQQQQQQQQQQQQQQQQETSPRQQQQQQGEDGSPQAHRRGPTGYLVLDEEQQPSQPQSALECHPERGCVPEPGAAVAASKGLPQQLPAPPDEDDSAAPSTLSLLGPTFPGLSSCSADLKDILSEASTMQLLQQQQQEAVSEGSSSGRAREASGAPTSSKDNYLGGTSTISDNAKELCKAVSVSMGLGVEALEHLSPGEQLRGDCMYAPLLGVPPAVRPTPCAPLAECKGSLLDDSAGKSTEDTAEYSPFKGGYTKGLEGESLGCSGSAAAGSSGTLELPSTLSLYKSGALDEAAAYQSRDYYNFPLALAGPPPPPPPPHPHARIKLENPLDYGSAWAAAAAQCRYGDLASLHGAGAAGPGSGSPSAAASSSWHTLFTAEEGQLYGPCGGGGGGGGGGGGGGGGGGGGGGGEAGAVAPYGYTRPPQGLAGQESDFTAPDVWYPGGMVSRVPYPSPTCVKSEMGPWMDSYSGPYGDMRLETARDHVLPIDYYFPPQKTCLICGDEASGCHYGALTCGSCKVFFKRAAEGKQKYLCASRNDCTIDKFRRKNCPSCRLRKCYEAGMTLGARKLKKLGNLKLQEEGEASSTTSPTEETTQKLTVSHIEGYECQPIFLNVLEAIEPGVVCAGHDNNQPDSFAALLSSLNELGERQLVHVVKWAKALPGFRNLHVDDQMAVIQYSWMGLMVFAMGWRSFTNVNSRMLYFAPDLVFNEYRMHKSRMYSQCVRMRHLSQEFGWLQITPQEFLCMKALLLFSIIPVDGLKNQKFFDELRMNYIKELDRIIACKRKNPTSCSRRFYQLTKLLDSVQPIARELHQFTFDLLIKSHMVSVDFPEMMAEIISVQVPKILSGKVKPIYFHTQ
Chain of Estrogen receptor (Homo sapiens) (P03372 whole entry, looked up): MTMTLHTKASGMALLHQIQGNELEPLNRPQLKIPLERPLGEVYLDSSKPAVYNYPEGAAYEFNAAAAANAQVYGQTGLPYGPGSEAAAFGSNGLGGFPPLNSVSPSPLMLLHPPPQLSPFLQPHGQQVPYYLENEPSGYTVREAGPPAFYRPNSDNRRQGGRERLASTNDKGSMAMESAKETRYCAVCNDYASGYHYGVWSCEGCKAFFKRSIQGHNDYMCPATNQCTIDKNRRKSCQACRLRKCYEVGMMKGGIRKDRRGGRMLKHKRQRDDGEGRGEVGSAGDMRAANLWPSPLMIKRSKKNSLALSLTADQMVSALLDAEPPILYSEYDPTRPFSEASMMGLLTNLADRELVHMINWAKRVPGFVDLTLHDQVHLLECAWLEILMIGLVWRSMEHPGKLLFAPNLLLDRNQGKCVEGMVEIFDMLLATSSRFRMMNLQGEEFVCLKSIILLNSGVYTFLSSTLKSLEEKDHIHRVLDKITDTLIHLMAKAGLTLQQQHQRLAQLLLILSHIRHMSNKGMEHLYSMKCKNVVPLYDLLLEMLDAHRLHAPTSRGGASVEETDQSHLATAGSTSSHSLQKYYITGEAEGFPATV

On to `O=C1CCCCC1CN1CCCCC1` (stereo unspecified), for which the Potency result in test [1], in test [2], in test [3], in test [4], in test [5] and in test [6] was “inactive” each time.
As for `C=CCC1(C(C)CCC)C(=O)N=C(S)NC1=O` (stereo unspecified), the Potency result in test [1], in test [3], in test [4], in test [5] and in test [6] was “inactive” throughout.
On to `NCC(O)c1cccc(O)c1` (stereo unspecified), for which the Potency entry in test [1], in test [2], in test [3], in test [4], in test [5] and in test [7] was “inactive” in each case. The Potency entry in test [6] is “inactive”.
With `C=CCN1CC[C@]23c4c5ccc(O)c4O[C@H]2[C@@H](O)C=C[C@H]3[C@H]1C5`, the Potency entry in test [2], in test [3], in test [4] and in test [5] was “inactive” throughout.
Consider `C=CC[C@]1(O)CC[C@H]2[C@@H]3CCC4=CCCC[C@@H]4[C@H]3CC[C@@]21C`, for which the Potency is 7.56 µM (active) in test [1] and 0.376 µM (active) in test [6].
With `CN1CCCC(=C(c2cccs2)c2cccs2)C1`, the Potency result in test [2], in test [3], in test [4], in test [5], in test [7] and in test [6] was “inactive” throughout.
As to `O=C1CCO1`, the Potency entry in test [1], in test [2], in test [3], in test [4], in test [5] and in test [6] was “inactive” each time.
For `Oc1ccc2c3c1O[C@H]1[C@@H](O)CC[C@@]4(O)[C@@H](C2)N(CC2CCC2)CC[C@]314`, the Potency entry in test [1], in test [5] and in test [6] was “inactive” each time.
As to `CC1(C)S[C@@H]2[C@H](N)C(=O)N2[C@H]1C(=O)O`, the Potency entry in test [1], in test [2], in test [3], in test [4], in test [5] and in test [7] was “inactive” throughout. Further, in test [6], the Potency entry was “inactive”.
As for `O=c1[nH]cc(N(CCCl)CCCl)c(=O)[nH]1`, the Potency entry in test [7] and in test [6] was “inactive” throughout.
`OC[C@@H](O)[C@H]1O[C@@H]2O[C@@H](C(Cl)(Cl)Cl)O[C@@H]2[C@H]1O`: the Potency entry in test [1], in test [7] and in test [6] was “inactive” in each case.
For the compound `O=[N+]([O-])c1cc(I)c(O)c(I)c1`, the Potency entry in test [4] and in test [5] was “inactive” in each case.
Turning to `CC[C@H]1[C@@H]2C[C@H]3[C@@H]4N(C)c5ccccc5[C@]45C[C@@H](C2[C@H]5O)N3[C@@H]1O` (stereo partly specified), the Potency entry in test [1], in test [7] and in test [6] was “inactive” throughout.
As for `CCC1(c2ccccc2)C(=O)NC(=O)N(C(=O)c2ccccc2)C1=O` (stereo unspecified), in test [1], the Potency result is “inactive”. The Potency in test [8] is 28.2 µM (active).
With `CCN(CC)C(=O)N[C@H]1C[C@@H]2c3cccc4[nH]cc(c34)C[C@H]2N(C)C1`, the Potency result in test [2], in test [3], in test [4] and in test [5] was “inactive” throughout.
With `CC(=O)Oc1ccc2c3c1O[C@H]1[C@@H](OC(C)=O)C=C[C@H]4[C@@H](C2)N(C)CC[C@@]341`, the Potency result in test [1], in test [7] and in test [6] was “inactive” in each case.
Regarding `O=C1Nc2ccc(Cl)cc2C(c2ccccc2Cl)=NC1O` (stereo unspecified), the Potency result in test [1], in test [2], in test [3], in test [4], in test [7] and in test [6] was “inactive” in each case.
Take `CC(=O)O[C@H]1CC[C@H]2[C@@H]3CCC4=CC(=O)CCC4=C3C=C[C@]12C`: the results for the Potency in test [1], in test [4] and in test [6] were 2.68 µM (active), 0.0017 µM (active) and 0.531 µM (active), respectively. Further, in test [5], the Potency result was “inactive”.
On to `C[C@]12CC[C@H](OS(=O)(=O)O)CC1=CC[C@@H]1[C@@H]2CC[C@]2(C)C(=O)CC[C@@H]12`, for which the Potency result in test [2] and in test [5] was “inactive” each time. Besides, the Potency in test [4] was 21.1 µM (active); in test [6] it was 13.3 µM (active).
Regarding `Cc1ccccc1-n1c(C)nc2ccccc2c1=O`, the Potency entry in test [1] and in test [7] was “inactive” in each case. Besides, in test [6], the Potency entry is “inactive and 53.9 µM (active)”.
Regarding `COC(COC(N)=O)C1=C(N2CC2)C(=O)C(C)=C(N2CC2)C1=O` (stereo unspecified), in test [4], the Potency entry is “inactive”. The Potency in test [5] was 1.33 µM (active).
On to `COC([CH2][Hg])CNC(=O)c1ccccc1OCC(=O)O` (stereo unspecified), for which the Potency entry in test [1] and in test [6] was “inactive” each time.
Turning to `C#CC(C)(O)CC` (stereo unspecified), the Potency entry in test [1] and in test [6] was “inactive” throughout.
Consider `NCC[C@H](O)C(=O)N[C@@H]1C[C@H](N)[C@@H](O[C@H]2O[C@H](CN)[C@@H](O)[C@H](O)[C@H]2N)[C@H](O[C@@H]2O[C@H](CO)[C@@H](O)[C@H]2O)[C@H]1O`, for which the Potency entry in test [4], in test [5] and in test [6] was “inactive” throughout.
In the case of `CCC1C(C)=NN=C(c2ccc(OC)c(OC)c2)c2cc(OC)c(OC)cc21` (stereo unspecified), the Potency result in test [6] is “inactive”.
For `CC(=O)[C@H]1CC[C@H]2[C@@H]3CC[C@@H]4C[C@H](O)CC[C@]4(C)[C@H]3CC[C@]12C`, the Potency result in test [7] was “inactive”. Also, the Potency in test [6] is 29.8 µM (active).
Take `CCCCCc1cc(O)c2c(c1)OC(C)(C)[C@@H]1CCC(C)=C[C@@H]21`: the Potency result in test [3], in test [4] and in test [5] was “inactive” each time.
As to `Oc1cccc[c]1[Hg][Cl]`, the figures for the Potency in test [2] and in test [5] were 6.74 µM (active) and 4.22 µM (active), respectively. In addition, the Potency entry in test [4] and in test [8] was “inactive” each time.
Take `Cc1nnc2n1-c1ccc(Cl)cc1C(c1ccccc1Cl)=NC2`: the Potency entry in test [8] was “inactive”.
As to `CCN1C[C@]2(COC)[C@H](O)C[C@H](OC)[C@@]34[C@@H]5C[C@@]6(O)[C@H](OC(=O)c7ccccc7)[C@@H]5[C@@](OC(C)=O)([C@@H]([C@H](OC)[C@H]23)[C@@H]14)[C@@H](O)[C@@H]6OC`, the Potency entry in test [7] and in test [6] was “inactive” each time.
Consider `Clc1ccc2c(c1)C(c1ccccc1)=NCc1nncn1-2`, for which the Potency result in test [1], in test [3], in test [4], in test [5], in test [7] and in test [6] was “inactive” each time.
`[H+].[H+].[Hg+2].[O-]B([O-])[O-].[c-]1ccccc1`: the Potency entry in test [8] was “inactive”.
Take `[2H]C([2H])([2H])[C@H](N)Cc1ccccc1`: the Potency result in test [1], in test [2], in test [4], in test [5] and in test [6] was “inactive” in each case.
